Compound activity deposited in PubChem by National Center for Advancing Translational Sciences (NCATS).
HT1080NT lethal – kills 2HG-producing HT-1080-NT fibrosarcoma cells. Potency, µM (doses to about 46.1 µM), for the others: at the top dose activity, negative = less viability, most hits filed as cytotoxic. AID 686970. HT-1080-NT fibrosarcoma viability, CellTiter-Glo ATP luminescence, 48 h. 360,000 compounds, 1.6% hits;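 further: NT is the 2HG producing partner of a matched IDH1 knockdown line; potency means the concentration at half of the fitted maximal effect; 0% = DMSO-treated cells and -100% = media-only wells without cells; nearly all actives have a fitted effect of over 55% in size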
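Read-out is CellTiter-Glo luminescence after 10 minutes at room temperature, following 48 hours' compound treatment of HT-1080-NT cells (750 cells/well, RPMI, 5% FBS, 37 degrees C).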
12-LOX inh – blocks human arachidonate 12S-lipoxygenase | 580,000 compounds, 1.1% hits | purified 12hLO, xylenol orange hydroperoxide absorbance | AID 1671190 | P18054 | Potency, µM (titrated, usually from 108 µM), for inactives: top-dose activity change, negative = inhibition, usual class: inhibitors; further: potency means the concentration at half of the fitted maximal effect
Target sequence (P18054 whole entry, looked up): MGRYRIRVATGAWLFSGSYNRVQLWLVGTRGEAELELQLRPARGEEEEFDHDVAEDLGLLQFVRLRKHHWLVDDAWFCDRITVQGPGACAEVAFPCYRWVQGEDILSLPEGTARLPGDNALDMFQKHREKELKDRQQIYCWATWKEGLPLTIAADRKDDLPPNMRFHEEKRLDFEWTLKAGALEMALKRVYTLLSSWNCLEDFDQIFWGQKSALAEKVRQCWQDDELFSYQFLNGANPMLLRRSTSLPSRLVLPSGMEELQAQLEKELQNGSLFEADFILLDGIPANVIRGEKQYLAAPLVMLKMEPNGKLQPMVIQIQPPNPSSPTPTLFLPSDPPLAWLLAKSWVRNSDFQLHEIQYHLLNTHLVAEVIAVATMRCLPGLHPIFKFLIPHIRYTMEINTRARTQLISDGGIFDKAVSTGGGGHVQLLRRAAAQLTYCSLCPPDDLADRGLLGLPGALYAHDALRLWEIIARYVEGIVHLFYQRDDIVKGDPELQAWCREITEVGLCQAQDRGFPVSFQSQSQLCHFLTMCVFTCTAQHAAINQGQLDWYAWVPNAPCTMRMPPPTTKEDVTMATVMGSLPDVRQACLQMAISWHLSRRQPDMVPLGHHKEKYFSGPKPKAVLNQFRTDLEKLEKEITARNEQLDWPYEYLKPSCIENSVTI
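Purified human 12hLO (150 nM final) in 25 mM Hepes, 0.01% Triton X-100, pH 7.0 was preincubated 15 min at room temperature with compound. Then 40 uM arachidonic acid was added, 30 min. Hydroperoxide was read by Fe-XO absorbance ratio 573/405 nm.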
IL-1B inflam inh – inhibitors of inflammasome signaling (IL-1 beta secretion) | 360,000 compounds, 4.7% hits | activity change, % at 57.5 µM | THP-1 LPS/ATP IL-1B secretion, AlphaLISA, 16 h; stronger effect = lower value | AID 743279; in the data active means activity change below about -50%; inconclusive means mostly about -30% to -49%
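THP-1 cells pretreated 1 hr with compounds (up to 57.5 uM final), then stimulated with LPS (250 ng/mL final) plus ATP (1.25 mM final); secreted IL-1B measured by AlphaLISA after 16 hr, decreased signal indicating inhibition.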
DT40 TDP1 no CPT – qHTS for Inhibitors of human tyrosyl-DNA phosphodiesterase 1 (TDP1): qHTS in cells in absence of CPT. DT40 Tdp1-/- hTDP1 cells, no CPT, ATP luminescence, 48 h. Potency, µM (top dose mostly 46.2 µM), for inactives: at the top dose activity change, negative = growth inhibition, usual class: inhibitors. 420,000 compounds, 15% hits; further: potency means the concentration at half of the fitted maximal effect; nearly all actives have a fitted effect of over 55% in size
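A cellular qHTS used chicken DT40 cells lacking endogenous Tdp1 but carrying stably transfected human TDP1. Compounds were applied without camptothecin, and cell growth kinetics were judged by ATP-dependent luminescence after ≥48 hr.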
TDP1 cell CPT – DT40-hTDP1 cell growth loss with CPT | chicken DT40 Tdp1-/-;hTDP1 cells + 20 nM CPT, ATP luminescence, 48 h | Potency, µM (top dose mostly 46.2 µM), for inactives: at the highest dose activity change, negative = growth inhibition, most hits filed as inhibitors | 420,000 compounds, 12% hits | AID 686979; further: potency means the concentration at half of the fitted maximal effect; nearly all actives have a fitted effect of over 55% in size
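Cell growth measured by CellTiter-Glo luminescence after a minimum 48 h, 37 C compound exposure with 20 nM CPT in Tdp1-knockout DT40 cells stably expressing hTDP1, seeded 400/well; qHTS titration format.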
HT1080 IDH1KD tx – HT-1080 IDH1 knockdown cell toxicity (counter line); Potency, µM (series often up to 46.1 µM), inactives show at the highest dose activity, negative = toxicity, most hits filed as cytotoxic; HT-1080 IDH1 knockdown viability, ATP luminescence, 48 h; 360,000 compounds, 2% hits;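 further: potency means the concentration at half of the fitted maximal effect; 0% = DMSO wells and -100% = cell-free medium wells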
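CellTiter-Glo luminescence after 48 h compound exposure at 37 degrees C of IDH1-knockdown HT-1080 cells in 5% FBS RPMI. %Activity scaled between DMSO wells and cell-free media wells, with curves fitted and assigned curve classes.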
Active calls of the source: *; [ ] = dose if it differs, or a comment. This excerpt belongs to a sample that is enriched for hits. Unless noted, the call rests on the fitted dose curve; in most records, active means well fitted curve in the direction sought with a large enough effect; inconclusive means small, poorly fitted or top-dose-only effect, or another doubt; inactive means no such curve, though single readings can be large; an effect the other way counts as inactive or inconclusive. Unless noted, on the % scale 0 is the no-effect control and ±100 the full control effect.

Results for O=C1CS/C(=N/N=C/c2ccccc2OS(=O)(=O)c2ccccc2)N1 ?
HT1080NT lethal: 0.3%; 12-LOX inh: -10.4%; IL-1B inflam inh: 23.0; DT40 TDP1 no CPT: 1.03µM*; TDP1 cell CPT: 1.03µM*; HT1080 IDH1KD tx: 6.3%

Results for Fc1cccc(NC(=S)NCCc2ccccc2)c1 ?
HT1080NT lethal: -7.3%; 12-LOX inh: inconclusive; IL-1B inflam inh: -10.2; DT40 TDP1 no CPT: 20.6µM*; TDP1 cell CPT: inconclusive; HT1080 IDH1KD tx: -23.9%

Results for CCN1CCC(N2CCC3(CC2)CN(c2ccncn2)CC3CO)CC1 (stereo not drawn) ?
12-LOX inh: 66.7%

What do the screens show for `Cc1nc(CCNS(=O)(=O)c2c(C)nn(C)c2C)no1`?
12-LOX inh: -5.2%

What do the screens show for `Cc1ccc(-c2nnc(Nc3ccccc3)c3ccccc23)cc1S(=O)(=O)NCC1CCCO1` (stereo not drawn)?
HT1080NT lethal: -19.1%; 12-LOX inh: -15.3%; IL-1B inflam inh: -62.4*; DT40 TDP1 no CPT: 16.4µM*; TDP1 cell CPT: 25.9µM*; HT1080 IDH1KD tx: -20.5%

Results for CN(C)CCCNC(=O)CC1C[C@H](C(=O)N2CCCCC2)[C@@]2(CCc3ccccc3)c3[nH]c4ccccc4c3CCN2C1=O (stereo partly drawn) ?
HT1080NT lethal: 6.6%; 12-LOX inh: inconclusive; IL-1B inflam inh: inconclusive; DT40 TDP1 no CPT: 13µM*; TDP1 cell CPT: 20.6µM*; HT1080 IDH1KD tx: 8.7%

What do the screens show for `CCn1c(N2CCN(Cc3cc(C)ccc3C)CC2)nc2c1c(=O)[nH]c(=O)n2C`?
12-LOX inh: -1.0%

How did CCOCCN1C(=O)COC[C@@H]1[C@H](O)c1ccc(NC(=O)C2CC2)cc1 do in these assays?
12-LOX inh: 42.4%[176 µM]

How did O=[N+]([O-])c1cnc2ccc(Br)cc2c1N1CCN(CCO)CC1 do in these assays?
12-LOX inh: -30.9%

How did CCOC(=O)C1(CCOc2ccccc2)CCN(Cc2cccc(OC)c2OC)CC1 do in these assays?
HT1080NT lethal: inconclusive; 12-LOX inh: 12.1%; IL-1B inflam inh: -88.1*; DT40 TDP1 no CPT: 20.6µM*; TDP1 cell CPT: inconclusive; HT1080 IDH1KD tx: inconclusive

Results for OCCN1CCN(CC(O)COc2ccc(C34CC5CC(CC(C5)C3)C4)cc2)CC1 (stereo not drawn) ?
HT1080NT lethal: 18.4µM*; 12-LOX inh: inconclusive; IL-1B inflam inh: -97.3*; DT40 TDP1 no CPT: 5.17µM*; TDP1 cell CPT: 5.17µM*; HT1080 IDH1KD tx: 23.1µM*

Results for COc1cccc(-c2cc(C(F)(F)F)n3ncc(C(=O)NCC4CCCO4)c3n2)c1 (stereo not drawn) ?
HT1080NT lethal: inconclusive; 12-LOX inh: 3.2%; IL-1B inflam inh: 19.0; DT40 TDP1 no CPT: 23.1µM*; TDP1 cell CPT: inconclusive; HT1080 IDH1KD tx: inconclusive

Results for Cc1cccc(N2CCN(C(=O)C3CCN(S(=O)(=O)c4ccc5c(c4)oc(=O)n5C)CC3)CC2)c1C ?
12-LOX inh: -3.8%; DT40 TDP1 no CPT: 3.66µM*; TDP1 cell CPT: 4.61µM*

How did CC(C)n1c(SCc2ccccc2Cl)nc2c1c(=O)[nH]c(=O)n2C do in these assays?
12-LOX inh: -11.7%

How did CN(C)c1nc(N)nc(CSc2nnnn2-c2ccc(Cl)cc2)n1 do in these assays?
HT1080NT lethal: inconclusive; 12-LOX inh: inconclusive; IL-1B inflam inh: 20.4; DT40 TDP1 no CPT: inconclusive; TDP1 cell CPT: inconclusive; HT1080 IDH1KD tx: 23.1µM*

How did COc1cc(NCCCn2ccc(NC(=O)OCc3ccccc3)nc2=O)cc(OC)c1OC do in these assays?
HT1080NT lethal: 7.8%; 12-LOX inh: -9.3%; IL-1B inflam inh: -29.9; DT40 TDP1 no CPT: -13.6%; TDP1 cell CPT: -26.1%; HT1080 IDH1KD tx: 2.5%
